Laboratory results taken from PubChem BioAssay (NCI).
About 83,000 compounds went through this panel and 20% of them were active in at least one assay; those are over-represented in the sample as a whole.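 Cells were grown in 96-well plates and exposed to the test compound at a single concentration for 48 hours; results are reported as percent growth, with values below 10 considered active.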 Values without a mark were called inactive. Active and inactive are the calls of the source.

What was measured:
Assay in all cases: NCI-60 one-dose screen, 48 h (100 = growth as untreated, 0 = no growth, -100 = all killed)
Conditions in all cases: 10 µM unless noted
[1] = tested on: SR leukemia
[2] = tested on: RPMI-8226 leukemia
[3] = tested on: OVCAR-8 ovarian
[4] = tested on: OVCAR-5 ovarian
[5] = tested on: OVCAR-4 ovarian
[6] = tested on: SK-OV-3 ovarian
[7] = tested on: IGROV1 ovarian
[8] = tested on: OVCAR-3 ovarian
[9] = tested on: NCI/ADR-RES ovarian
[10] = tested on: T-47D breast
[11] = tested on: BT-549 breast
[12] = tested on: MDA-MB-435 melanoma
[13] = tested on: SW-620 colon
[14] = tested on: MCF7 breast
[15] = tested on: HCT-116 colon
[16] = tested on: HCC-2998 colon
[17] = tested on: KM12 colon
[18] = tested on: HS 578T breast

Row | SMILES | growth [1] | growth [2] | growth [3] [%] | growth [4] [%] | growth [5] [%] | growth [6] | growth [7] [%] | growth [8] | growth [9] [%] | growth [10] [%] | growth [11] [%] | growth [12] [%] | growth [13] [%] | growth [14] | growth [15] | growth [16] [%] | growth [17] [%] | growth [18] [%]
1 | BrCc1cccc(C[P+](c2ccccc2)(c2ccccc2)c2ccccc2)c1 | 50.3% | 22.6% | 29.2 | 81.2 | 36.8 | 90.2% | 38.8 | 14.2% | 111 | 28.2 | 93.1 | 18 | 25.4 | 53.3% | 22.2% | 33.1 | 30.2 | –
2 | O=C(NCc1ccccc1)c1cccc([N+](=O)[O-])c1 | 92.4% | 91% | 97.2 | 116 | 111 | 108% | 101 | 106% | 104 | – | – | 98.4 | 99.2 | 97.8% | 103% | 108 | 85 | 91.2
3 | CC(C)=CCC[C@@H](C)[C@H]1CC[C@@]2(C)C3=C(CC[C@]12C)[C@@]1(C)CC[C@H](O)C(C)(C)[C@@H]1CC3 | 93.4% | 102% | 102 | 107 | 105 | 108% | 115 | 122% | 110 | 92.8 | 109 | 101 | 99.9 | 97.3% | 108% | 101 | 109 | –
4 | NNc1ncnc2c1ncn2C1OC(CO)C(O)C1O (centres undefined) | 17.5% | 51.8% | 25.6 | 54.7 | 45 | 2.11% (active) | 66.7 | 9.24% (active) | 24.3 | – | 42.3 | 56.4 | 21.4 | 6.39% (active) | 4.61% (active) | 48.9 | 28.5 | 53
5 | COc1ccc(C(=O)C(=O)c2ccccc2)cc1 | 95.9% | 103% | 105 | 101 | 100 | 103% | 102 | 108% | 104 | 104 | 112 | 95.1 | 100 | 103% | 105% | 104 | 102 | –
6 | O=Cc1ccc(F)cc1 | 111% | 105% | 103 | 102 | 106 | 109% | 95.2 | 111% | 107 | 94.6 | 100 | 97.9 | 92.8 | 92.6% | 101% | 104 | 109 | –
7 | CC(C)C(=O)OCCOc1ccc(C(C)(C)C)cc1 | 98.6% | 97.7% | 99.5 | 103 | 98.6 | 108% | 104 | 107% | 100 | – | – | 87.5 | 92.2 | – | 105% | 111 | 93.3 | 93.9
8 | CC(CC(CCC(=O)O)(c1ccccc1)c1ccccc1)N(C)C (centres undefined) | 98.6% | 109% | 94.4 | 98.4 | 96.1 | 97.6% | 107 | 67.3% | 108 | – | 68.1 | 105 | 109 | 91.2% | 97.2% | 106 | 109 | 106
9 | COc1ccc2c(c1)Nc1ccccc1S2 | 118% | 95.4% | 102 | 106 | 91.4 | 111% | 103 | 113% | 111 | 95.7 | 89.1 | 112 | 106 | 98.6% | 105% | 108 | 110 | –
10 | CC(C)(N)CO[C@H]1C[C@H]2CC[C@@]1(C)C2(C)C | 106% | 108% | 102 | 95 | 104 | 112% | 106 | 93.6% | 103 | – | 93.5 | 94.7 | 88.1 | 92.5% | 89.9% | 102 | 94.1 | 81.9
11 | CC(=O)NC(O)C(Cl)Cl (centres undefined) | 97.2% | 95.8% | 96.4 | 97.2 | 97.5 | -22.9% (active) | 107 | 74.5% | 98.5 | – | 85.9 | 103 | 114 | 93.7% | 114% | 98.4 | 103 | 107
12 | FC(F)(F)c1cc(NC2=NCCN=C(Nc3cc(C(F)(F)F)cc(C(F)(F)F)c3)SS2)cc(C(F)(F)F)c1 | 1.94% (active) | 6.78% (active) | 48.6 | 102 | 65.8 | 79.5% | 49.7 | 25.8% | 59.6 | 15.8 | – | – | 52 | 31.6% | 45.4% | 76.9 | 44.2 | 79.3
13 | CCC(C)c1c(N)n(S(=O)(=O)c2ccc(C)cc2)oc1=O (centres undefined) | 107% | 100% | 96.6 | 99.1 | 109 | 113% | 88.7 | 118% | 120 | – | 110 | 107 | 105 | 108% | 102% | – | 104 | 130
14 | Cc1[nH]nc(C(N)=O)c1[N+](=O)[O-] | 84.7% | 96.3% | 108 | 104 | 122 | 101% | 115 | 101% | 102 | – | 109 | 105 | 91 | 97.4% | 99.9% | 106 | 103 | 87.7
15 | CC(C)C(C)(C)C(=O)C(C)(C)C(C)(C)C | 100% | 96.1% | 99.1 | 97.5 | 117 | 82.8% | 105 | 80.3% | 104 | – | 82 | 108 | 106 | 97% | 97.7% | 104 | 107 | 93.9
16 | Cc1ccc(C2CCCCC2)cc1Br | 91.4% | 100% | 98.4 | 94.3 | 119 | 96.5% | 101 | 104% | 97.7 | – | – | 100 | 99.1 | 96.9% | 105% | 105 | 94.3 | 96.4
17 | O=S1(=O)c2ccccc2Oc2ccccc21 | 101% | 110% | 99.6 | 96.3 | 100 | 104% | 105 | 114% | 108 | – | – | 101 | 95 | 87.8% | 102% | 106 | 109 | 106
18 | O=C(Oc1ccccc1Cl)c1ccc(Cl)cc1Cl | 104% | 98.9% | 101 | 109 | 109 | 99.6% | 108 | 107% | 103 | – | – | 95.4 | 98.9 | 84.6% | 95.2% | 102 | 87.4 | 93.8
19 | COC(=O)c1cccc([N+](=O)[O-])c1 | 99% | 102% | 107 | 111 | 130 | 115% | 111 | 108% | 102 | – | 131 | 117 | 105 | – | 110% | 99.7 | 103 | 102
